Test results reported in PubChem BioAssay (Tox21).
Where “and” joins values, the source holds several entries; their conditions need not be identical. Equal values may be shown once. Inconclusive results are not listed. Values without a mark were called inactive. Calls of active or inactive are those of the source. Calls follow the shape of the dose curve; as a rule, active = well fitted activation curve with a large enough effect in the repeat runs; inconclusive = weak or mixed curves; inactive = flat fitted curve, though single readings scatter.

Assay: A CellTox Green Cytotoxicity Assay to monitor cytotoxicity in HepG2 cells - 24 hour (AID 1224878); also: nearly all actives have a fitted effect of over 45% in size
Details: CellTox Green fluorescence; series mostly up to 76.8 µM; cytotoxicity: at the top concentration
From the text: National Center for Advancing Translational Sciences [NCATS]
NIH Chemical Genomics Center [NCGC]
U.S. Environmental Protection Agency [EPA]
National Institutes of Environmental Health Sciences [NIEHS]
National Toxicology Program [NTP]
Cell-based models are critical for drug discovery. Determining the natural cytotoxic effects resulting from test compounds is an essential research activity. A CellTox Green Cytotoxicity Assay to monitor cytotoxicity in real time of continues cell culture during 40 hours of the compound treatment was used to screen Tox21 10K library compounds in HepG2 cells. CellTox Green Cytotoxicity Assay is a nonlytic, homogeneous, biofluorescent method to measure cytotoxicity in cell culture after experimental manipulation. The assay system uses a proprietary asymmetric cyanine dye that is excluded from viable cells but preferentially stains the dead cell's DNA. […] Viable cells produce no appreciable increases in fluorescence. Therefore, the fluorescence signal produced by the binding interaction with dead cell DNA is proportional to cytotoxicity.
The mixture of HepG2 cell suspension and reagents were dispensed at 600cells/6 ul/well in 1536-well tissue culture treated black solid bottom plates using a Multidrop dispenser. After the assay plates were incubated at a 37 C/5% CO2 incubator for 5 hours, 23 nL of compounds dissolved in DMSO, positive and negative controls was transferred to the assay plate by a pintool work station. The plates were incubated at 37 C for 40 hours. The fluorescence intensity were measured at 0h, 8h, 16h, 24h, 32h and 40h time points using ViewLux plate reader during compound treatment.
% is scaled to controls: 0 for no effect and ±100 for the full control effect; potency is read from the fitted curve at half-maximal effect.

SMILES | cytotoxicity | Potency
CC(=O)OC1CCCCC1 | -3.82% | 
CC(C)CCOCCC(C)C | -13.9% | 
C=C[C@](C)(O)CC[C@@H]1[C@@]2(C)CCCC(C)(C)[C@@H]2CC[C@@]1(C)O |  | 49 µM (active)
O=C[C@H](O)[C@H](O)[C@H](O)CO | 1.59% | 
CCc1ccc(C)nc1 | -12.9% | 
C[C@H]1O[C@@H](O[C@H]2[C@@H](O)C[C@H](O[C@H]3[C@@H](O)C[C@H](O[C@H]4CC[C@@]5(C)[C@H](CC[C@@H]6[C@@H]5C[C@@H](O)[C@]5(C)[C@@H](C7=CC(=O)OC7)CC[C@]65O)C4)O[C@@H]3C)O[C@@H]2C)C[C@H](O)[C@@H]1O |  | inactive
Cc1ccc2ccc3cccc4ccc1c2c34 | -4.98% | 
NC(=O)c1ccccc1N | 0.031% | 
CCOC(=O)CC(C)O (stereo not given) | 1.18% | 
CCNc1nc(NC(C)CC)nc(OC)n1 (stereo not given) | 1.8% | 
C=C(C)CCCC | 0.793% | 
CCC1(c2cnc[nH]2)Cc2ccccc2C1 | -1.38% [at 35.3 µM] | 
CCO[Si](C)(C)OCC | -5.45% | 
CCN=c1cc2oc3cc(NCC)c(C)cc3c(-c3ccccc3C(=O)OCC)c-2cc1C |  | 19.4 µM (active) and 5.49 µM (active)
CN1[C@@H]2CC[C@@H]1CC(OC(=O)C(CO)c1ccccc1)C2 (stereo not given in full) | -5.1% [at 35.3 µM] | 
C=CC(C)C#N (stereo not given) | -11.1% | 
CCO[Si](CCCSSSSCCC[Si](OCC)(OCC)OCC)(OCC)OCC | 11.4% | 
ClC/C=C\CCl | -0.718% | 
O=C1OC(=O)c2cccc3cccc1c23 | 0.33% | 
CCN(CC)c1cccc(C)c1 | -3.96% | 

SMILES | cytotoxicity | Potency
CC(C)=CCCC(C)CCOC(=O)C(C)C (stereo not given) | -8.33% | 
CC1=CP(=O)(c2ccccc2)CC1 (stereo not given) | -5.5% | 
CO[Si](CCCNCCNCCN)(OC)OC | -5.48% | 
CC(C(O)c1ccccc1)N(C)CCOC(c1ccccc1)c1ccccc1 (stereo not given) |  | 26.8 µM (active)
CC(C)(c1cc(Br)c(OCCO)c(Br)c1)c1cc(Br)c(OCCO)c(Br)c1 | 22.8% | 
CCCCOc1ccc(C(=O)CCN2CCCCC2)cc1 |  | 19 µM (active)
NCCCC(O)(P(=O)(O)O)P(=O)(O)O | 23.4% [at 35.3 µM] | 
Cc1cc(=O)[nH]c(=O)[nH]1 | -0.855% | 
CC(C)c1cccc(C(C)C)c1N1C(=O)c2ccc(O)cc2C1=O |  | 24.5 µM (active)
CC(C)(C)c1n[nH]c(=O)n(N)c1=O | -10.5% | 
Cn1cccc1 | -13.7% | 
CCC(=O)OCCc1ccccc1 | 1.23% | 
COc1cccc(O)c1 | -1.83% | 
CCCCCCC(C)Nc1ccc(Nc2ccccc2)cc1 (stereo not given) | 16% | 
Nc1ccc2cc3ccc(N)cc3nc2c1 |  | 49 µM (active) and 23.9 µM (active)
CCCCCCCCCCCCN(CCO)CCO |  | 24.4 µM (active)
C[C@@H]1CC[C@H]2C(C)(C)[C@H]3C[C@@]12CC[C@@]3(C)O |  | 48.9 µM (active)
O=C1OC(=O)c2ccc3c4c(ccc1c24)C(=O)OC3=O | -1.28% | 
CC1=CCC(=O)O1 | 4.21% | 
Cc1cccc(C)n1 | 0.819% | 
